According to the supplement of paper PMC10338343:
± gives the standard deviation.

Assays:
[1] = test system: MILI (PIWIL2) piRISC loaded with L1MC piRNA (26 nt); assay: pre-steady-state target cleavage rate (min^-1); guide: L1MC piRNA 5'p-UAACUAAAUACUAUGCAAGCUGUAGG; higher = faster piRNA-guided slicing of the target; settings: auxiliary factor: 500 nM mouse GTSF1;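 further: 1 nM active piRISC with 0.1 nM target library at 33 °C single turnover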
How it was run: (§1)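 A transcribed, DNA-blocked target RNA library […] was incubated at 33 °C for 0–8 or 0–960 min with 1 nM active affinity-purified piRISC carrying one synthetic guide, in HEPES–potassium acetate buffer with or without 500 nM GTSF1 partner protein. Uncleaved targets were then sequenced and normalised to depth and to weakly complementary targets. Data from three trials were pooled, with k3 capped at 0.0001 min^-1, and a burst-and-steady-state fit yielded the pre-steady-state cleavage rate.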

[2] = test system: EfPiwi piRISC loaded with L1MC piRNA (26 nt); assay: pre-steady-state target cleavage rate (min^-1); auxiliary factor: 500 nM Ephydatia muelleri Gtsf1; guide: L1MC piRNA 5'p-UAACUAAAUACUAUGCAAGCUGUAGG; MIWI and MILI are mouse PIWI proteins and EfPiwi is from a freshwater sponge; tags in brackets are library labels; higher = faster piRNA-guided slicing of the target
How it was run: as §1

| Sequence | pre-steady-state target cleavage rate [1] | pre-steady-state target cleavage rate [2] |
| --- | --- | --- |
| UCCUGGAUGACCUUGCAUAGUAUUUAGAUA | 0.115 ± 0.034 | 0.00355 ± 0.0027 |
| UCCUGCUACAGCUUGCAUAGUUUUUUCAAA | 0.0433 ± 0.014 | 0.00248 ± 0.0022 |
| UCCUGGAUCAGCUUGCAUAGUUAAUAGUUA | 0.017 ± 0.0066 | 0.00344 ± 0.003 |
| UCCUGCUACAGCUUGCAUAAGUAUUUAGUUA | 0.0171 ± 0.0064 | 0.00273 ± 0.0019 |
| UCCUCCUACAGCUAGCAUAGUAUUUAGAAA | 0.113 ± 0.021 | 0.00378 ± 0.0016 |
| UCCUGGUACAGCUUGCUUAGUAUUAAGUUA | 0.163 ± 0.041 | 0.00311 ± 0.0027 |
| UCCUGGUACAGCUUGCAUAGUAUAAAGUAA | 0.0705 ± 0.02 | 0.00243 ± 0.0022 |
| UCCUCCUACAGCUUGCAUAGAAUUUAGAUA | 0.0558 ± 0.014 | 0.00317 ± 0.0015 |
| UCCUCCUUGUGCUUGCAUAGUAUUUAGAAA | 0.0325 ± 0.0085 | 0.00387 ± 0.0022 |
| UCCUGCUACAGCUUGCAUAGUAUUUACAUA | 0.157 ± 0.041 | 0.0023 ± 0.0023 |
| UCCUCCUACAGCUAGCAUAGUAUUUAGAUA | 0.144 ± 0.025 | 0.00495 ± 0.0024 |
| UCCUCCUACAGCUUGCAUAGUAUGUUAGUUA | 0.126 ± 0.022 | 0.00459 ± 0.0021 |
| UCCUGCUACAGCUUGCAUUGUAUUUAGAUA | 0.106 ± 0.017 | 0.00283 ± 0.0018 |
| UCCUGCUACAGGUUGCAUAGUAUUUUCAAA | 0.0101 ± 0.0054 | 0.00243 ± 0.0019 |
| UCCUGGAUCAGGUUGCAUAGUAUUUAGAUA | 0.1 ± 0.023 | 0.00381 ± 0.0026 |
| UCCUGCUACAGCUUGCAUAGUUAAUAGUUA | 0.0263 ± 0.0097 | 0.00347 ± 0.0032 |
| UCCUGCUACAGCUUGCAUAGUUUUUAGUAA | 0.0393 ± 0.011 | 0.00424 ± 0.0013 |
| UCCUCCUACAGCUUGCAUAGCAUUUAGUUA | 0.0883 ± 0.013 | 0.00463 ± 0.0019 |
| UCCUGCUACACCUUGCAUAGUAUUUAGAUA | 0.112 ± 0.032 | 0.00254 ± 0.0016 |
| UCCUCCUACAGCUUGCAUAGUAUUUUCAAA | 0.232 ± 0.044 | 0.00383 ± 0.0027 |
| UCCUGCUACAGCUUGCAUAGUAUUUGUUA | 0.124 ± 0.028 | 0.00505 ± 0.002 |
| UCCUGGUACAGCUUGCAAAGUAUUUAGAUA | 0.118 ± 0.021 | 0.00431 ± 0.0026 |
| UCCUCCUACAGCUUGGUUAGUAUUUAGAAA | 0.081 ± 0.016 | 0.00231 ± 0.0022 |
| UCCUGCUACAGCUUGCAUAGUUUUUUGUUA | 0.112 ± 0.028 | 0.00384 ± 0.0021 |
| UCCUGCAACAGCUUGCAUAGUAUUUUCAAA | 0.104 ± 0.027 | 0.00269 ± 0.0017 |
| UCCUGCUACAGCUUGCAUAGUAAUUAGAAA | 0.0259 ± 0.0091 | 0.00362 ± 0.0016 |
| UCCUGCUACACCUUGCAUAGUAUUUUCAAA | 0.0765 ± 0.028 | 0.00244 ± 0.0022 |
| UCCUGGAACAGCUUGCAUAGUAAUUAGAAA | 0.0609 ± 0.018 | 0.00338 ± 0.0026 |

| Sequence | pre-steady-state target cleavage rate [1] | pre-steady-state target cleavage rate [2] |
| --- | --- | --- |
| UCCUGGAACAGCUAUGCAUAGUAUUUAGUUA | 0.21 ± 0.018 | 0.0102 ± 0.0029 |
| UCCUGGAAGUGCUUGCAUAGUAUUUAGAAA | 0.00889 ± 0.0052 | 0.00379 ± 0.0018 |
| UCCUGGAUGUGGAUGCAUAGUAUUUAGAAA | 0.013 ± 0.0055 | 0.00388 ± 0.0027 |
| UCCUGGAACAGCUUGCAUAGUUUUUUGUUA | 0.0493 ± 0.014 | 0.00325 ± 0.0013 |
| UCCUCCAUGAGCUUGCAUAGUAUUUACAAA | 0.0266 ± 0.0095 | 0.00312 ± 0.0024 |
| UCCUGGAUCAGCUUGCAUAGUAUUUAUUA | 0.044 ± 0.011 | 0.0033 ± 0.0024 |
| UCCUGGAACAGCUUGCAUUGUAUUUAGAUA | 0.149 ± 0.019 | 0.00313 ± 0.0017 |
| UCCUCCUACAGCUUGCAUAGAAUUUAGAAA | 0.0449 ± 0.015 | 0.00385 ± 0.0019 |
| UCCUGCUACAGCUUGCAAACUAUUUAGUUA | 0.048 ± 0.012 | 0.00535 ± 0.002 |
| UCCUGGAACAGCUUGCAUAGUAUUUUGUUA | 0.154 ± 0.029 | 0.00368 ± 0.0018 |
| UCCUCCUACACCUUGCAUAGUAUUAAGUUA | 0.178 ± 0.036 | 0.00451 ± 0.0025 |
| UCCUGGUACAGCUUGCAUAGUAUUAACUUA | 0.0223 ± 0.0097 | 0.0032 ± 0.0024 |
| UCCUCCAACAGCUUGCAUAGAAUUUAGUUA | 0.07 ± 0.014 | 0.00468 ± 0.0016 |
| UCCUGCUACAGCUUGCAUAGUAUUAUGAAA | 0.0843 ± 0.025 | 0.00355 ± 0.0023 |
| UCCUGGUACAGCUUGCAUAGAAUUAAGUUA | 0.0989 ± 0.03 | 0.00454 ± 0.0027 |
| UCCUGCUACAGCUUGCAUAGUAUUAACUUA | 0.0306 ± 0.0076 | 0.00397 ± 0.0027 |
| UCCUCCUAGAGCUUGCAUAGUUUUUAGUUA | 0.0719 ± 0.011 | 0.00428 ± 0.0017 |
| UCCUCCUACAGCUUGCUUAGAAUUUAGUUA | 0.0487 ± 0.011 | 0.00419 ± 0.002 |
| UCCUGGUACAGCUUGCAUAGUAUUUACAAA | 0.0693 ± 0.017 | 0.003 ± 0.002 |
| UCCUCCUACAGCUUGCAUAGUAUAUAGAUA | 0.0715 ± 0.018 | 0.0051 ± 0.0025 |
| UCCUGCUUCAGCUUGCAUAGUAUUUAGAAA | 0.195 ± 0.037 | 0.00434 ± 0.0021 |
| UCCUCCUACACGUUGCAUAGUAUUUAGAAA | 0.161 ± 0.029 | 0.00396 ± 0.003 |
| UCCUCCUACUGCUUGCAUAGUAUUUACUUA | 0.0701 ± 0.013 | 0.00299 ± 0.0029 |
| UCCUGGAAGUGCUUGCAUAGUAUUUAGUAA | 0.136 ± 0.022 | 0.00343 ± 0.0027 |
| UCCUGGAACUGCUUGCAUAGUAUUUAGAAA | 0.103 ± 0.019 | 0.00485 ± 0.0026 |
| UCCUGGAUGAGCUUGCAUAGUAUUUACAAA | 0.0638 ± 0.018 | 0.00416 ± 0.0028 |
| UCCUCCUAGUGCUUGCAUAGUAUUUAGAAA | 0.0113 ± 0.0046 | 0.00361 ± 0.0021 |
